Source: PubChem BioAssay
Mito fusion yeast = mitochondrial division inhibition or fusion activation; S. cerevisiae fusion-defective mutant growth rescue, CellTiterGlo 48 h; 320,000 compounds, 0.23% hits; Potency, µM (titrated, usually from 46.1 µM), inactives show at the highest dose growth rescue (activation), actives largely listed as activators; also: % of control where 0% means no effect; nearly all actives have a fitted effect of over 45% in size
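Compounds are tested for their ability to restore growth of mitochondrial fusion-defective yeast strains at non-permissive 37C in YPEG medium over 48 hours. Viability is quantified by luciferase luminescence.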
FUS suppressor = rescues growth of FUS-expressing yeast. Potency, µM (titrated, usually from 76.6 µM), hits mostly activators. AID 1347120. S. cerevisiae FUS-expressing, growth rescue, OD600, 24 h. 390,000 compounds, 0.24% hits;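 also: plate controls were DMSO vehicle for no effect and reference control for full effect; nearly all actives have a fitted effect of over 55% in size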
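Cultures pregrown in 2.5% raffinose medium are shifted to minimal medium containing 2% galactose to express toxic FUS. Compounds are tested at several concentrations. After 24hr at 30C, growth is quantified at 600 nm absorbance.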
aSyn rescue = alpha-synuclein toxicity inhibition in yeast | Potency, µM (top dose mostly 46.1 µM), for the others: top-dose growth rescue (activation), most hits filed as activators | Yeast expressing alpha-synuclein, growth rescue, BacTiter-Glo, 24 h | 370,000 compounds, 0.14% hits; also: % of control where 0% means no effect; nearly all actives have a fitted effect of over 65% in size
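Galactose-induced alpha-syn yeast (OD600=0.02, raffinose-pregrown) + pinned cpd, 24 hr, 30 deg C; growth by BacTiter-Glo luminescence. Growth restoration scores as activation.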
Abeta yeast res = restores growth of yeast expressing A-beta42 peptide | 410,000 compounds, 0.063% hits | yeast expressing A-beta42, growth rescue, OD600, 48 h; response scale: 0% DMSO, 100% iron-clioquinol control | Potency, µM (top dose mostly 46.1 µM), hits mostly activators; also: nearly all actives have a fitted effect of over 55% in size
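Yeast growth medium received pinned compounds, then yeast cells expressing toxic A-beta were added; plates incubated at 30 C for 48 hr. Growth read as absorbance at 600 nm, normalized to DMSO and equimolar FeCl3 plus clioquinol controls.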
TDP43 rescue = TDP-43 toxicity inhibition in yeast | TDP-43 expressing yeast growth rescue, BacTiter-Glo, 24 h | Potency, µM (series often up to 46.1 µM), for the others: at the highest dose growth rescue (activation), actives largely listed as activators | 410,000 compounds, 1.8% hits | AID 652104; also: % of control where 0% means no effect; nearly all actives have a fitted effect of over 50% in size
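Yeast cells expressing TDP-43 under galactose induction are exposed to compounds for 24 hr at 30 deg C. BacTiter-Glo luminescence measures growth, so protective compounds score as activators.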
* hit, by the source's call; i = inactive; ? = inconclusive; . = no result given. This is a sample that favours compounds with a hit; in the whole collection about 2.2% have one here. Calls follow the shape of the dose curve; as a rule, active = well fitted curve in the direction sought with a large enough effect; inconclusive = small, poorly fitted or top-dose-only effect, or another doubt; inactive = no such curve, though single readings can be large; an effect the other way counts as inactive or inconclusive. Potency is read from the fitted curve at half-maximal effect.

SMILES | Mito fusion yeast | FUS suppressor | aSyn rescue | Abeta yeast res | TDP43 rescue
CCCc1ccc(NC(=O)C2CCCN(c3cnccn3)C2)cc1 (configuration not stated) | ? | i | ? | i | 32µM*
CCCCCCNC(=O)N[C@H](C(=O)NCCC[C@H]1CN2C(=NC[C@H]2C)N1CCC(c1ccccc1)c1ccccc1)C(C)O (some centres not stated) | -32% | . | . | . | .
CCCCN1C(=O)C(CC(=O)NCCCCc2ccccc2)CC(C(=O)N2CCOCC2)=C1C (configuration not stated) | . | i | 20µM* | i | 25%
Cc1noc(C)c1S(=O)(=O)N(C)C[C@H]1OCCCC[C@H](C)Oc2ccc(NC(=O)CCCN(C)C)cc2C(=O)N([C@H](C)CO)C[C@@H]1C | . | i | 2% | i | 8%
CC(=O)Nc1ccc(-c2ccnc3c2CC(C(=O)Nc2cccc(Oc4ccccc4)c2)O3)cc1 (configuration not stated) | . | 11µM* | 13% | i | ?
CC(C)CN1CN(Cc2ccco2)CNC1=S | -1% | . | 13% | i | -6%
Cc1c(CCCl)c(Cl)n2c(nc3ccccc32)c1C#N | . | . | 2% | i | 7.1µM*
CC(C)(C)C(=O)Nc1ccc2nc(SCCOc3ccccc3Cl)sc2c1 | . | i | . | i | 1%
CCOc1ccc(NC(=O)CN2C(=O)C(c3ccc(Cl)cc3)=NC2(C)C)cc1 | . | i | . | i | 24%
C=CCc1cccc(CNc2ccc(Br)cc2)c1O | -6% | i | 17% | i | 22µM*
Cc1ccc(C)c(OCCC(=O)N2CCN(S(=O)(=O)c3cc(F)ccc3F)CC2)c1 | 3% | i | 0% | i | 18µM*
CC1CCCC(NC(=O)c2ccc(F)c(S(=O)(=O)N3CCOCC3)c2)C1C (configuration not stated) | -2% | i | 3% | i | -22%
O=C1Cc2ccccc2C(=O)N1CCc1ccccc1 | -1% | i | 2% | i | 13µM*
CCOc1cc(S(=O)(=O)N2CCCC2)c(C)cc1C | 5% | i | 1% | i | -7%
O=C(NCCSc1c[nH]c2ccccc12)c1ccccc1Cl | . | i | . | i | 35µM*
CC(C)(C)NC(=O)C(C1CC1)n1c(=O)c(-c2ccco2)nc2ccccc21 (configuration not stated) | . | i | -1% | i | 18%
COc1ccc(C)cc1NC(=O)CSCc1ccccc1C | 1% | i | 11% | i | 13µM*
CN(C(=O)c1cc(COc2ccc(F)cc2Cl)on1)C1CCOC1 (configuration not stated) | . | i | 17% | i | 15%
O=C1/C(=C/c2ccncc2)SC(=S)N1C1CCS(=O)(=O)C1 (configuration not stated) | -6% | i | 0% | i | 13µM*
O=C(Cc1cccc(F)c1)NO | . | . | 2% | . | .
COC(=O)c1ccc(Cl)cc1NC(=O)N(C)CCc1c(C)nn(C)c1C | . | i | . | i | ?
Nc1ncnc(Oc2cccc(C(F)(F)F)c2)c1[N+](=O)[O-] | 1% | i | -3% | i | 13µM*
COc1ccc([C@@H]2CC=C(C(=O)O)[C@H](c3ccc(Cl)cc3)N2S(=O)(=O)c2ccccc2C)cc1 | -6% | ? | -33% | i | 18µM*
CCc1c(C)c(C#N)c2nc3ccccc3n2c1NC | -35% | i | -1% | i | -8%
Cc1ccc(/C(O)=C2\C(=O)C(=O)N(CCc3c[nH]c4ccccc34)C2c2cccnc2)cc1 (configuration not stated) | -28% | 35µM* | -2% | i | -17%
N/C(=N\OC(=O)c1cccc2ccccc12)c1ccncc1 | -6% | i | ? | i | 20µM*
O=C(COC(=O)c1ccc(Cl)nc1)NCCc1ccccc1 | . | i | -7% | i | 26%
CC(C)NC(=O)NC(=O)COC(=O)c1ccc(OC(F)(F)F)cc1 | -12% | . | 6% | 10µM* | ?
